# High-throughput results: PubChem, SRMLSC
# Only some compounds are listed: those with a hit (about 6.8% of all), similar ones and a draw of the others.
# Spn DPM-DC inh: blocks S. pneumoniae diphosphomevalonate decarboxylase; purified DPM-DC, PK/LDH coupled NADH fluorescence; calls only at 10 µM; actives 0.49% (n = 65,000);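 active means the 320 compounds with the highest percent inhibition in the single-dose primary screen, excluding strongly autofluorescent ones, cut at about 32% in these data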;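 further: kinetic rate of NADH fluorescence loss reporting ADP formed by the decarboxylase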
# PMK inhibit: inhibitors of Streptococcus pneumoniae phosphomevalonate kinase. purified PMK, PK/LDH-coupled NADH absorbance 340 nm. inhibition, % at 10 µM. actives 0.49% (n = 65,000). AID 539;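 active means top-ranked compounds by inhibition in the single 10 µM screen, taking a fixed number of the strongest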;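 further: 0% = full reaction with DMSO carrier and 100% = background rate without enzyme reaction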
# Fluor 339 460: intrinsic fluorescence of library compounds, ex339/em460 – biochemical, MLSMR library, data from DPM-DC assay, artefact control, profiling panel; compound autofluorescence, ex339/em460 nm, NADH buffer; hits give high values; 1 = no-compound wells, NADH background; fluorescence fold increase at 10 µM; actives 5.5% (n = 65,000);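 active means at 10 µM, mean starting fluorescence two-fold or more over control wells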;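 further: signal is the first read of a kinetic run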
# NADH enzymes: blocks coupling enzymes of NAD/NADH assays. coupled PK/LDH NADH assays, four targets. IC50, µM (titrated, usually from 10 µM), inactives show at the top dose inhibition. actives 0.02% (n = 65,000). AID 774;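 active means single-dose screening hits from any of four coupled enzyme assays that gave an IC50 when retested across doses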;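 further: the DPM-DC format reads NADH fluorescence rather than 340 nm absorbance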
# Abs 340nm: compounds absorbing at 340 nm; compound absorbance at 340 nm, fold over control; fold change at 10 µM; 65,000 tested, under 10 active; AID 708;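 active means at 10 µM dose, initial 340 nm absorbance at least 2 fold that of control wells; inactive means change under 2 fold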;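 further: initial absorbance extrapolated from kinetic A340 decline of NADH oxidation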
# MK inhibit: blocks S. pneumoniae mevalonate kinase. AID 555. inhibition, % at 10 µM. actives 0.48% (n = 65,000). purified MK, PK/LDH-coupled NADH absorbance 340 nm;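 active means ranked among the strongest by inhibition in the single 10 µM screen, a fixed top-ranked set picked for dose follow-up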
# An asterisk follows results filed as active; i = inactive; x = not tested or not shown; + = active, no number; [ ] = dose if it differs, or a comment.
SMILES,Spn DPM-DC inh,PMK inhibit,Fluor 339 460,NADH enzymes,Abs 340nm,MK inhibit
COc1ccc(-n2cnnc2SCc2csc(-c3ccccc3)n2)cc1,i,0.0,1.13,1.0%,1.02,3.0
CN(C)CCN1C(=O)C(=O)/C(=C(/O)c2ccc(OCc3ccccc3)cc2)C1c1ccncc1 (centres undefined),i,0.0,1.16,1.0%,1.04,4.0
Cc1cc(OCC(=O)NCCO)ccc1Cl,i,2.0,1.11,3.0%,1.05,6.0
CC(C)Cc1nc(C(N)=O)c2[nH]c(=O)n(-c3ccc(F)cc3)c2n1,x,8.0,2.16*,4.0%,1.05,0.0
O=C(COC(=O)COc1ccc(Nc2ccccc2)cc1)NCc1ccco1,i,12.0,1.01,6.0%,0.98,7.0
COc1ccc2nc(NC(=O)C3CCCN(S(=O)(=O)c4cccc5nonc45)C3)sc2c1 (centres undefined),i,15.0,1.02,28.0%,1.02,70.0*
O=C(Cn1cnc2ccccc2c1=O)NC1CCCc2ccccc21 (centres undefined),i,2.0,1.09,3.0%,1.1,7.0
O=P(O)(CCCCP(=O)(O)CCc1ccccc1)CCc1ccccc1,i,8.0,1.07,6.0%,1.02,10.0
Cc1ccc(-n2nc(C(=O)NCc3ccco3)c3c4ccccc4n(C)c3c2=O)cc1,i,5.0,2.24*,2.0%,1.04,0.0
Cc1ccc(-c2nc3cc(NC(=O)C(C)C)ccc3o2)cc1,x,1.0,2.46*,2.0%,1.08,5.0
CC1CN(c2nc3c(c(=O)n(C)c(=O)n3C)n2Cc2c(F)cccc2Cl)CC(C)O1 (centres undefined),i,6.0,1.07,4.0%,1.03,7.0
Cc1cc2oc(=O)c3c(c2cc1OCc1nn[nH]n1)CCCC3,x,5.0,3.29*,4.0%,1.09,2.0
CC1(C)Cc2nc3sc4c(N(CCO)CCO)ncnc4c3cc2CO1,x,7.0,2.32*,4.0%,1.04,0.0
COc1nc(N2CCCC2)nc(-n2cc(-c3ccccc3)nn2)n1,i,13.0,1.07,4.0%,0.99,0.0
N#CCCn1nc(-c2ccccc2)cc1Nc1ccccc1NC(=O)c1cccs1,i,0.0,1.09,3.0%,1.05,9.0
CC(C(=O)NCc1ccccc1)N(CCN1CCOCC1)C(=O)c1snc(C(N)=O)c1N (centres undefined),i,10.0,2.35*,13.0%,1.03,4.0
CCCCn1c(=NC(=O)c2cccnc2)c(C(=O)OCC)cc2c(=O)n3ccccc3nc21,x,11.0,2.28*,10.0%,1.02,9.0
Cc1ccc(S(=O)(=O)N2CCOCC2)cc1C(=O)N1CCOCC1,i,4.0,1.04,6.0%,1.01,2.0
CCOC(=O)N1CCC(NC(=O)c2ccc3c(c2)sc2nc(-c4cccc(OC)c4)cn23)CC1,i,13.0,1.84,6.0%,0.98,10.0
COc1cc(CN2CCN(c3cccc(Cl)c3)CC2)cc(OC)c1OC,i,3.0,1.02,2.0%,1.02,3.0
Cc1ccc2c(c1)C(N1CCCC1=O)CC(c1ccco1)N2 (centres undefined),i,0.0,2.59*,1.0%,1,5.0
CC1CCCN(C(=O)C2CCN(CC3CC=CCC3)CC2)C1 (centres undefined),i,8.0,1.07,11.0%,1.05,25.0
Cc1c(-c2ccccc2)c(P(=O)(N2CCOCC2)N2CCOCC2)c2ccccn12,x,12.0,5*,6.0%,1.04,0.0
COCCNC(=O)C(C)OC(=O)c1cc2occc2n1C (centres undefined),i,11.0,1.05,4.0%,1,2.0
O=C(NC1CSC/C1=N\O)c1ccccc1 (centres undefined),i,2.0,1.13,4.0%,1.02,10.0
SMILES,Spn DPM-DC inh,PMK inhibit,Fluor 339 460,NADH enzymes,Abs 340nm,MK inhibit
N#Cc1c(NCCO)nc(NCc2ccccc2)c2c1CCN(Cc1ccccc1)C2,+,18.0,2.17*,19.0%,1.03,3.0
N=c1c(C(=O)NCC2CCCO2)cc2c(=O)n3ccccc3nc2n1Cc1cccnc1 (centres undefined),x,5.0,3.74*,3.0%,0.98,0.0
c1coc(C2Nc3ccccc3-c3nc4ccccc4n32)c1 (centres undefined),x,11.0,2.28*,6.0%,1.1,1.0
c1ccc(-c2oc3ncnc(NCCCn4ccnc4)c3c2-c2ccccc2)cc1,x,16.0,3.66*,8.0%,1.06,0.0
CCOC(=O)c1c(-c2ccccc2)[nH]c2ccc(O)cc12,x,1.0,3.74*,5.0%,1.09,9.0
Cc1ccc(-c2cc(C(=O)Nc3cc(C)on3)c3ccccc3n2)c(C)c1,i,3.0,1.18,1.0%,1.03,1.0
CS(=O)(=O)c1nc(-c2cccs2)cc(C(F)(F)F)n1,x,0.0,2.23*,3.0%,1.16,5.0
Cc1cc(C(=O)Nc2sc(C)c(-c3ccc(F)cc3)c2C(N)=O)no1,i,8.0,2.3*,6.0%,1.01,2.0
CCOc1ccc(-c2nnc(-c3snc(-c4ccc(F)cc4)c3N=CN(C)C)o2)cc1,x,7.0,3.77*,4.0%,1.06,0.0
COc1cc(CNC2CCCC2)cc(OC)c1,i,0.0,1.06,14.0%,1.05,41.0*
CCOC(=O)c1cc2sccc2n1CC(=O)N1CCN(C(=O)c2ccco2)CC1,i,3.0,1.1,6.0%,0.98,15.0
C/C=C/Cn1c(N(C)Cc2ccccc2)nc2c1c(=O)[nH]c(=O)n2C,+,11.0,0.54,16.0%,1.05,0.0
O=c1[nH]cnc2c1oc1ccccc12,i,15.0,1.06,7.0%,1.01,5.0
C=CCOC(=O)COc1ccc2c(C)c(C)c(=O)oc2c1C,x,10.0,2.41*,4.0%,1.04,5.0
CCCCCOc1ccc(C2C(C(C)=O)=C(C)Nc3ncnn32)cc1OC (centres undefined),i,16.0,1.06,8.0%,1.02,8.0
Cc1cccc(-c2c3c(=O)n(C)c(=O)n(C)c3c3nnc4ccccc4n23)c1,i,10.0,1.13,7.0%,1.02,12.0
COc1ccc(-c2oc3ncn(CCN4CCOCC4)c(=N)c3c2-c2ccc(OC)cc2)cc1,i,16.0,1.52,6.0%,1.06,10.0
N#Cc1sc2nc(-c3ccccc3)cc(-c3ccco3)c2c1N,i,8.0,1.32,6.0%,1.06,10.0
O=C(Nc1ccc2nc(-c3cccs3)c(-c3cccs3)nc2c1)N1CCOCC1,+,9.0,2.55*,19.0%,1.05,5.0
Cc1ccc(C(=O)Nc2cccc(C(=O)O)c2)cc1S(=O)(=O)N1CCCCC1,i,13.0,1.06,6.0%,1.03,4.0
COc1ccc(Cl)cc1CN1CCN(c2nc(C)cc(C)c2C#N)CC1,i,0.0,1.2,1.0%,0.98,4.0
COCCn1c(N)c(C(=O)OCc2ccccc2)c2nc3ccccc3nc21,x,8.0,3.79*,4.0%,1.07,0.0
